Screening data from PubChem BioAssay.
An excerpt weighted towards active compounds, which were near 9.2% of everything screened.
SMN2 splice up: SMN2 splice variant enhancement. Potency, µM (series often up to 46.1 µM), inactives show top-dose activity change, positive = activation, usual class: activators. 2.8% of 210,000 active. HEK293 SMN2-luciferase splicing reporter, luminescence, 30-36 h; further: % of control where 0% means no effect; nearly all actives have a fitted effect of over 55% in size
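HEK293 cells carry an SMN2 […]–luciferase reporter in which exon 7 inclusion puts luciferase in frame. Cells were plated 10-12 h before compound addition, then incubated 30-36 h at 37C. ONE-Glo luminescence was read; sodium butyrate at 4.5 mM final served as control.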
ELG1 DNA repair: ELG1-dependent DNA repair inhibition | HEK293T ELG1-luciferase reporter, luminescence, 16 h; DNA damage induced by 5-fluorouridine | Potency, µM (titrated, usually from 46.1 µM), inactives show at the top dose activity change, negative = inhibition, actives largely listed as inhibitors | 2.3% of 330,000 active; further: on the % scale 0 is the no-effect control and ±100 the full control effect; nearly all actives have a fitted effect of over 55% in size
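Luminescence from the luciferase reporter, measured 30 min after ONE-Glo reagent at room temperature, was the read-out. Beforehand, 2,000 cells per well were exposed for 16 hr at 37 °C to 5-fluorouridine together with compound or vehicle.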
FLuc modulator: counter-screen for miR-21 project: firefly luciferase inhibitors or activators. AID 588342. 6.9% of 360,000 active. purified FLuc, Km substrates, luminescence inhibition. P08659. Potency, µM (titrated, usually from 57.5 µM), inactives show at the top dose activity change, negative = inhibition, hits mostly inhibitors;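 further: plate controls were vehicle for no effect and reference inhibitor for full effect; nearly all actives have a fitted effect of over 55% in size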
Target sequence (P08659 whole entry, looked up): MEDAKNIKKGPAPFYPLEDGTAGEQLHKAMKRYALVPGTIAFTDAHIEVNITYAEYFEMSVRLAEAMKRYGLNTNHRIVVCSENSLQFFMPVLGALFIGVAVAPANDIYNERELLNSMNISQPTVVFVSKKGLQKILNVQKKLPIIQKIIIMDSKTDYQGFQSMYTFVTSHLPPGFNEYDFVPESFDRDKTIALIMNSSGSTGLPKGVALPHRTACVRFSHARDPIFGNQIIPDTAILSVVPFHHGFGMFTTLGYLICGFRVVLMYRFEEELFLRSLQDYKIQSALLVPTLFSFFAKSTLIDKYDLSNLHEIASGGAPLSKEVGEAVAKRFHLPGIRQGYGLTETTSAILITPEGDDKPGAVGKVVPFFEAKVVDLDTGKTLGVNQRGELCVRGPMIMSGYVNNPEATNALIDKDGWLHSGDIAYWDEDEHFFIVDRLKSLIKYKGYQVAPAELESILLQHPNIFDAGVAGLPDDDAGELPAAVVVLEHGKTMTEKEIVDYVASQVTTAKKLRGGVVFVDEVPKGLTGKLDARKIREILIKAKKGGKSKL
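Purified P. pyralis luciferase, 10 nM final, with Km-level 10 uM D-luciferin and 10 uM ATP in 50 mM Tris acetate pH 7.5, 10 mM Mg acetate, 0.01% Tween-20, 0.05% BSA; 6-point qHTS titration about 60 µM downward; luminescence read.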
Rab9 promoter act: activators of Rab9 promoter. Huh7 Rab9 promoter-luciferase reporter, luminescence, 24 h. 2.8% of 320,000 active. Potency, µM (highest dose often 9.22 µM), without a hit: top-dose activation, negative = inhibition, usual class: activators; further: % of control where 0% means no effect; nearly all actives have a fitted effect of over 60% in size
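Luciferase signal after 10 min detection reagent at ambient indicates Rab9 promoter upregulation; stably transfected Huh7 cells were treated 24 h with compound in DMSO at 37 °C, 5% CO2.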
ELG1 genotoxic: genotoxicity induction in ELG1-luciferase HEK293T cells; 1.3% of 330,000 active; HEK293T ELG1-luciferase reporter, luminescence, 16 h; AID 504466; Potency, µM (titrated, usually from 46 µM), inactives show at the top dose activity change, positive = activation, hits mostly activators; further: % of control where 0% means no effect; nearly all actives have a fitted effect of over 60% in size
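Cells (2,000/well) expressing the ELG1-luciferase fusion are dosed by pin tool and kept 16 hr at 37 °C, 5% CO2. Signal comes from ONE-Glo luciferase reagent after 30 min at room temperature.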
NPC1 promoter act: NPC1 promoter activation | Potency, µM (series often up to 9.22 µM), without a hit: at the top dose activation, actives largely listed as activators | Huh7 NPC1 promoter luciferase reporter, 24 h | 2.4% of 320,000 active; further: % of control where 0% means no effect; nearly all actives have a fitted effect of over 60% in size
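Cells: Huh7 expressing luciferase under the NPC1 promoter, 1500/well. Seeded 2 h, compound added, incubated 24 h at 37 °C. Luciferase reagent, 10 min ambient, then luminescence.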
An asterisk follows results filed as active. The call rests on the fitted dose curve; in most records, active means well fitted curve in the direction sought with a large enough effect; inconclusive means small, poorly fitted or top-dose-only effect, or another doubt; inactive means no such curve, though single readings can be large; an effect the other way counts as inactive or inconclusive. Potency means the concentration at half of the fitted maximal effect.

What do the screens show for `Nc1c(C(=O)Nc2ccc3c(c2)OCCO3)nnn1Cc1ccc(Cl)cc1`?
ELG1 DNA repair: inconclusive; FLuc modulator: inconclusive; Rab9 promoter act: 0.89µM*; ELG1 genotoxic: inconclusive; NPC1 promoter act: 2.2µM*

How did Cc1nc(Nc2ccc(C(=O)O)cc2)sc1-c1ccccc1 do in these assays?
ELG1 DNA repair: inconclusive; FLuc modulator: 0.17µM*; Rab9 promoter act: inconclusive; ELG1 genotoxic: inconclusive; NPC1 promoter act: 1.3µM*

How did CCOC(=O)c1[nH]c(C)c(C(=O)OCC(=O)NC(C)c2ccc(F)cc2)c1C (centres undefined) do in these assays?
ELG1 DNA repair: -8%; FLuc modulator: 6%; Rab9 promoter act: -24%; ELG1 genotoxic: 1%; NPC1 promoter act: -26%

How did COC1=C/C(=C/c2c(N)n3c(nc2=O)sc2cc(S(C)(=O)=O)ccc23)C=CC1=O do in these assays?
ELG1 DNA repair: inconclusive; FLuc modulator: 9.5µM*; Rab9 promoter act: 27%; ELG1 genotoxic: 4%; NPC1 promoter act: -1%

What do the screens show for `COc1ccc(S(=O)(=O)Nc2ccc3c(c2)C(=O)N([C@H](C)CO)C[C@H](C)[C@@H](CN(C)S(=O)(=O)c2cccs2)O3)cc1`?
ELG1 DNA repair: inconclusive; ELG1 genotoxic: 0%

Results for O=C(NC1CCCCCC1)c1cc2ccccc2oc1=O ?
ELG1 DNA repair: inconclusive; FLuc modulator: 2.7µM*; Rab9 promoter act: 2%; ELG1 genotoxic: 13%; NPC1 promoter act: 3.2µM*

What do the screens show for `CC(C)Oc1ccc(C(=O)Nc2ccc(Cl)c(S(=O)(=O)Nc3ccc(Cl)cc3)c2)cc1`?
SMN2 splice up: -70%; ELG1 DNA repair: inconclusive; FLuc modulator: 15µM*; Rab9 promoter act: 1%; ELG1 genotoxic: -10%; NPC1 promoter act: -2%

Results for O=C(Cn1nnc(-c2cc(C(F)(F)F)cc(C(F)(F)F)c2)n1)NNC(=S)Nc1ccc(Cl)cc1 ?
ELG1 DNA repair: -2%; FLuc modulator: 0%; Rab9 promoter act: 6%; ELG1 genotoxic: 0%; NPC1 promoter act: -4%

What do the screens show for `CCOc1ccc(NC(=S)c2ccc3ccccc3n2)cc1`?
ELG1 DNA repair: inconclusive; FLuc modulator: inconclusive; Rab9 promoter act: inconclusive; ELG1 genotoxic: 15%; NPC1 promoter act: 3.5µM*

How did Cc1cc(Nc2sc(C(=O)c3ccc(F)cc3)c(N)c2C(=O)Nc2ccc(F)cc2)ccc1Cl do in these assays?
FLuc modulator: -1%

What do the screens show for `c1ccc(Nc2nc3ccccc3[nH]2)nc1`?
SMN2 splice up: inconclusive; ELG1 DNA repair: inconclusive; FLuc modulator: 24µM*; Rab9 promoter act: 3.5µM*; ELG1 genotoxic: inconclusive; NPC1 promoter act: inconclusive

Results for Cc1ccnc(NC(=O)C2CC(=O)N(Cc3ccccc3)C2)c1 (centres undefined) ?
ELG1 DNA repair: inconclusive; FLuc modulator: 6µM*; Rab9 promoter act: -5%; ELG1 genotoxic: 3.3µM*; NPC1 promoter act: -2%

What do the screens show for `Cc1ccc2c(c1)cc(C(=O)N[C@@H](Cc1ccccc1)C(=O)O)n2C`?
ELG1 DNA repair: -1%; FLuc modulator: 1%; Rab9 promoter act: -1%; ELG1 genotoxic: -2%; NPC1 promoter act: -2%

What do the screens show for `COc1ccccc1C(=O)NC(=O)Nc1cccc(Cl)c1`?
ELG1 DNA repair: inconclusive; FLuc modulator: 2.7µM*; Rab9 promoter act: 4µM*; ELG1 genotoxic: inconclusive; NPC1 promoter act: inconclusive

What do the screens show for `O=C(Nc1ccccn1)c1ccc2c(c1)OCCO2`?
SMN2 splice up: 2.5µM*; ELG1 DNA repair: inconclusive; FLuc modulator: 6.7µM*; Rab9 promoter act: 0.63µM*; ELG1 genotoxic: 8%; NPC1 promoter act: 1.1µM*

How did COc1ccc(NC(=O)c2nnn(Cc3nc(-c4cc(Br)ccc4OC)oc3C)c2C)cc1 do in these assays?
SMN2 splice up: -8%; FLuc modulator: 4%

How did Nc1ccc(C(=O)Oc2ccc([N+](=O)[O-])cc2)cc1 do in these assays?
ELG1 DNA repair: inconclusive; FLuc modulator: 3.4µM*; Rab9 promoter act: 14%; ELG1 genotoxic: inconclusive; NPC1 promoter act: 5%

Results for Clc1ccc(-c2cn(-c3ccc(Cl)cc3)c3[n+]2CCCCC3)cc1 ?
ELG1 DNA repair: inconclusive; FLuc modulator: 4%; Rab9 promoter act: -1%; ELG1 genotoxic: -13%; NPC1 promoter act: 0%

What do the screens show for `O=C(c1ccc2oc(CCCc3ccccc3)nc2c1)N1CCCC1`?
ELG1 DNA repair: inconclusive; FLuc modulator: 8.5µM*; Rab9 promoter act: 1.8µM*; ELG1 genotoxic: 9.2µM*; NPC1 promoter act: 3.2µM*

What do the screens show for `CCOC(=O)C1CCCCN1C(=O)/C(=C/c1ccc(OC)cc1)c1ccc(OC)c(OC)c1` (centres undefined)?
ELG1 DNA repair: 18µM*; ELG1 genotoxic: -8%

How did CC(=O)Nc1nc(-c2ccc3c(c2)OCO3)cs1 do in these assays?
ELG1 DNA repair: inconclusive; FLuc modulator: 9.5µM*; Rab9 promoter act: 2.2µM*; ELG1 genotoxic: 16%; NPC1 promoter act: 3.5µM*

Results for Cc1cc2cc3c(cc2nc1SCc1ccc(C(=O)O)cc1)OCCO3 ?
SMN2 splice up: 5%; ELG1 DNA repair: inconclusive; FLuc modulator: 19µM*; Rab9 promoter act: -3%; ELG1 genotoxic: 0%; NPC1 promoter act: 2%

What do the screens show for `COCCN(C(=O)COC(=O)c1nc(Cl)ccc1Cl)c1c(N)n(Cc2ccccc2)c(=O)[nH]c1=O`?
ELG1 DNA repair: 28%; FLuc modulator: -1%; Rab9 promoter act: 1%; ELG1 genotoxic: 0%; NPC1 promoter act: -1%

Results for COc1ccccc1OCCNC(=O)c1ccc(C)o1 ?
ELG1 DNA repair: inconclusive; FLuc modulator: -18%; Rab9 promoter act: -2%; ELG1 genotoxic: inconclusive; NPC1 promoter act: 8%

How did CC(=O)c1c(C)[nH]c(C(=O)OCCCCN2C(=O)c3ccccc3C2=O)c1C do in these assays?
SMN2 splice up: -48%; ELG1 DNA repair: 6.5µM*; FLuc modulator: 1%; Rab9 promoter act: -28%; ELG1 genotoxic: -7%; NPC1 promoter act: -31%

How did O=C(CSc1ccc(-c2ccccn2)nn1)Nc1cccc(F)c1 do in these assays?
ELG1 DNA repair: 30%; FLuc modulator: 13µM*; Rab9 promoter act: 14%; ELG1 genotoxic: inconclusive; NPC1 promoter act: 7%

How did O=C(Nc1c(C(=O)Nc2ccccc2F)oc2ccccc12)c1cc2ccccc2o1 do in these assays?
SMN2 splice up: -6%; FLuc modulator: -15%

What do the screens show for `Cc1ccn2cc(CSc3ccccc3)nc2c1`?
SMN2 splice up: 13µM*; ELG1 DNA repair: inconclusive; FLuc modulator: 4.8µM*; Rab9 promoter act: 1.4µM*; ELG1 genotoxic: 3.7µM*; NPC1 promoter act: 1.3µM*
